Shown are actives, neighbours in structure and some others; about 27% of the full set was active somewhere.
CYP2C9 inhib: blockers of cytochrome P450 2C9 activity – biochemical, luminescence, ADME assay, primary screen | CYP2C9 Supersomes, luciferin-H conversion | inhibition, % at 5 µM | actives 20% (n = 96,000);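 active means blocking of liver enzyme CYP2C9 beyond about 50% at 5 µM, limit read from the data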
Target sequence (P11712 whole entry, looked up): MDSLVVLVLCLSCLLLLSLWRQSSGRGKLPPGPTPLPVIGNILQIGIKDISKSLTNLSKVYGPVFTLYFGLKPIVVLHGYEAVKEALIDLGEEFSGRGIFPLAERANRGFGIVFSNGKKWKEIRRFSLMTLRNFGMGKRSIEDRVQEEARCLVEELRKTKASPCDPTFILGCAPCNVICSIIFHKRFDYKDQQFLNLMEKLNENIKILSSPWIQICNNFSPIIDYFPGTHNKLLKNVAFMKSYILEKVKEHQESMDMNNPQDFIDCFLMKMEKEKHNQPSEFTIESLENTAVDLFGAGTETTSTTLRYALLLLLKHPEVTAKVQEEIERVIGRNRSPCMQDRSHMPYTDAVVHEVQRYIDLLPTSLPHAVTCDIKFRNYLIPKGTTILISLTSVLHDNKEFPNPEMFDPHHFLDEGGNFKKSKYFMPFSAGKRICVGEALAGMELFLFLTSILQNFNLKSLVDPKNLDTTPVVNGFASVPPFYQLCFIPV
CYP2C9 activ: human CYP2C9 activators, primary screen, biochemical, luminescence | AID 1024, 2008 | actives 1.4% (n = 96,000) | activation factor at 5 µM | Cytochrome P450 2C9 (Homo sapiens), P11712 | recombinant CYP2C9, luciferin-H conversion; active compounds read high; factor 1 = untreated enzyme, 0 = blocked;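 active means activation factor of 2 or more for CYP2C9 at a 5 µM dose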;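 further: 0 = sulfaphenazole-blocked wells and 1 = vehicle-only wells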
CYP2C19 activ: human CYP2C19 activators, primary screen, biochemical, luminescence; recombinant CYP2C19, luciferin-H EGE luminescence; active compounds read high; 0 = fully inhibited enzyme, 1 = untreated enzyme; activation factor at 5 µM; Cytochrome P450 2C19 (Homo sapiens), P33261; 96,000 tested, under 10 active; AID 1025, 2008;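 active means activation factor of at least 2 at 5 µM in the primary screen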;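 further: 0 = wells with 2.5 mM tranylcypromine and 1 = vehicle-only wells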
CYP2C19 inhib: blockers of cytochrome P450 2C19 activity – biochemical, luminescence, ADME assay, primary screen. CYP2C19 Supersomes, luciferin-H EGE luminescence, 30 min. inhibition, % at 5 µM. AID 778, 2007. actives 21% (n = 96,000);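 active means CYP2C19 inhibition above a set limit at 5 µM in the primary screen, cut at about 50% in these data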;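 further: plate controls were negative control wells for no effect and 2.5 mM tranylcypromine positive control for full effect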
Cav3 T inh: Cav3.2 calcium influx blockers – cell-based, Fluo-4 calcium fluorescence, FDSS, MLSMR library, primary screen; Cav3.2-expressing cells; active compounds read low; actives 4% (n = 100,000); AID 449739, 2010; B-score at 10 µM;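 active means single-dose well whose peak fluorescence ratio is a statistical outlier from its plate by either plate-standardised score or position-corrected B-score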
Starred values were filed as active, the others as inactive; x = no result shown.

SMILES	CYP2C9 inhib	CYP2C9 activ	CYP2C19 activ	CYP2C19 inhib	Cav3 T inh
COCC(=O)N(Cc1nc2ccccc2c(=O)[nH]1)Cc1cccs1	52*	0.5	0.6	42	1.1
CCOC(=O)C(NC(C)=O)(Nc1ccc(S(=O)(=O)Nc2ccncn2)cc1)C(F)(F)F (stereo unspecified)	x	x	x	x	0.31
CCc1c(C)c2nncn2[nH]c1=O	-8	1.1	1.1	-12	-0.12
COC(=O)c1ccccc1NC(=O)CS(=O)(=O)Cc1nc(-c2ccc(C)cc2)oc1C	-14	1.1	1.2	-17	-4.4
C=CCn1c(=O)n2ncnc2c2c3c(sc21)CCCC3	31	0.7	0.9	13	x
O=C(CCS(=O)(=O)Cc1ccccc1)NCC1CCCO1 (stereo unspecified)	-10	1.1	1	-4	0.036
CNC(=S)N1N=C(c2ccc(C)cc2)CC1c1ccc(Br)cc1 (stereo unspecified)	92*	0.1	0.4	55*	-6.3*
O=C(CCN1CCc2ccccc2C1)Nc1ccc(F)cc1	20	0.8	0.4	61*	-0.39
CCOC(=O)c1cc(C#N)c(SCC(=O)c2cc(C#N)c(SC)nc2C)[nH]c1=O	74*	0.3	0.6	35	-1.7
O=S1(=O)C=C(Sc2nc3ccccc3s2)c2ccccc21	4	1	1	4	1.7
CCCCC(NC(=O)c1ccccc1)C(=O)OCC(=O)N1c2ccccc2Sc2ccccc21 (stereo unspecified)	94*	0.1	0.6	44	-7.2*
Cc1ccc(S(=O)(=O)C2(C(=O)O)CCCC2)cc1C	1	1	1	-3	0.55
Cc1cccc(NC(=O)CC2SC(=NC3CCCCC3)NC2=O)c1 (stereo unspecified)	66*	0.3	0.7	27	0.023
COc1ccc(-c2nc3ccccc3n2Cc2ccccc2)cc1	96*	0	0.2	76*	-9.9*
Cc1nn(Cc2ccccc2)c2c1C(c1ccc(Cl)cc1)C(C#N)=C(N)O2 (stereo unspecified)	x	x	x	x	-0.89
CCN(CC)C(=O)c1c2c(nc3ccccc13)-c1ccccc1CC2	65*	0.4	0.8	24	-4.9*
CN(C)C(/C=C/Nc1ccc(F)cc1)=C(C#N)C#N	32	0.7	0.4	59*	0.4
O=C1Nc2ccccc2C12OCC(COc1ccc(Cl)cc1)O2 (stereo unspecified)	20	0.8	0.2	84*	-5.4*
Cc1nn(C(C)CC(=O)O)c(C)c1Br (stereo unspecified)	-1	1	1.1	-9	0.12
Cc1ccc(C(=O)COC(=O)CNC(=O)C(c2ccccc2)c2ccccc2)cc1[N+](=O)[O-]	-20	1.2	0.7	30	-0.71
CN1C(=O)/C(=C2/C=Cc3ccccc3N2CCCS(=O)(=O)O)SC1=S	53*	0.5	0.8	23	x
O=C1CCCC(=NCc2ccco2)C1	-8	1.1	1	-2	0.26
C(=N\n1cnnc1)/c1cccc(OCCOc2ccccc2)c1	21	0.8	0.2	80*	0.46
CCC(CC)c1nnc(NC(=O)CCN2C(=O)c3ccccc3C2=O)s1	42	0.6	0.8	22	x
COc1cc(C)c(C(C)C)cc1S(=O)(=O)N1CCN(C)CC1	-54	1.5	1	4	0.009
SMILES	CYP2C9 inhib	CYP2C9 activ	CYP2C19 activ	CYP2C19 inhib	Cav3 T inh
COC(=O)c1ccccc1NC(=O)CSc1ccccc1	-28	1.3	0	95*	x
COc1ccc2c(c1)OCC1=C2CCC2(C)C(=O)CC=C12 (stereo unspecified)	64*	0.4	0.6	42	x
O=C1C(N2CCOCC2)=C(n2nnc3ccccc32)C(=O)c2ccccc21	90*	0.1	0	100*	0.39
Nc1ccc(S(=O)(=O)N2CCCc3ccccc32)cc1	-273	3.7*	0.3	74*	0.41
COC(=O)c1cccc(NC(=O)CN2CCN(Cc3ccccc3)CC2)c1	64*	0.4	0.5	51*	0.91
COc1ccccc1NC(=S)NNC(=O)c1ccc(Cl)cc1Cl	x	x	x	x	-2.9
OCCN(Cc1ccccc1)Cc1ccccc1Cl	28	0.7	0.2	81*	-1.5
CC1CCC2(CC1)Nc1ccccc1C(=O)N2c1ccccc1 (stereo unspecified)	48	0.5	0.6	37	-0.73
CCOc1ccccc1C(=O)N/N=C/c1cccc2cccnc12	-49	1.5	0.6	41	-0.58
COc1cccc(C(=O)Oc2c(CN3CCOCC3)cc(Cl)c3cccnc23)c1	91*	0.1	0.4	63*	-0.88
COc1cc(NC(=O)CN2CCN(c3ccccc3F)CC2)cc(OC)c1	34	0.7	0.8	22	x
c1ccc(Cc2nnc3sc(-c4cccs4)nn23)cc1	55*	0.5	0.4	60*	-0.00019
CCCc1cc2c(cc1NS(=O)(=O)c1ccc(CCNC(C)=O)cc1)OCO2	40	0.6	0.2	78*	0.046
O=c1c2ccccc2n(Cc2cccc(F)c2)c(=O)n1C1CCCC1	27	0.7	0.7	32	x
CC1(C)NC(=O)N(CCOc2cccc(Cl)c2Cl)C1=O	32	0.7	0.1	87*	1.3
Cc1ccc(C)c(NC(=O)c2ccc[n+](Cc3ccc([N+](=O)[O-])cc3)c2)c1	-6	1.1	1.1	-14	0.044
Cc1ccc(-c2ccc(/C=N/c3ncn[nH]3)o2)cc1Cl	-13	1.1	1	-4	-6.7*
COc1ccc(C)cc1S(=O)(=O)N1CCN(Cc2ccccc2)CC1	90*	0.1	0	96*	-0.74
Cc1csc(NC(=O)C(NS(=O)(=O)c2ccc(Br)s2)c2ccccc2)n1 (stereo unspecified)	22	0.8	0.9	14	-1.6
COC(=O)[C@@H]1C[C@@H]2CC[C@@H](O)C[C@@H]2N1Cc1ccccc1OS(=O)(=O)c1ccc(C)cc1	x	x	x	x	0.44
Cc1onc(-c2ccccc2)c1C(=O)Nc1nnc(-c2ccncc2)s1	99*	0	0.4	61*	-1.5
CCCCC1=CC2=CC(=O)C(C)(OC(=O)CC)C(=O)C2=CN1CCN1CCOCC1 (stereo unspecified)	x	x	x	x	0.35
Cc1cc2c3c(ccc(C)c3n1)N=CN2c1ccccc1	56*	0.4	0.6	39	2
N#Cc1c2n(c(=S)n(-c3ccccn3)c1=O)CCCCC2	8	0.9	1	2	-1.4
Cn1c(SCC(=O)c2ccc3c(c2)OCCO3)nnc1C1CC1	x	x	x	x	0.00014
COc1ccc(-c2noc(CSc3nnc(-c4ccccc4)n3C)n2)cc1	66*	0.3	0.2	84*	0.86

Bioassay records from PubChem BioAssay.
